Measurements: PubChem BioAssay AID1671202 (University of Kansas High Throughput Screening Laboratory, 2021)
“And” between values parts separate entries of the source, which are not always exact repeats. Equal entries are not always repeated. The campaign covered roughly 190,000 compounds. About 6,900 (3.6%) were called active. For the sample, actives were picked, then their nearest neighbours and some compounds at random. Values without a mark were called inactive. Rule as the data show it: active = inhibition above about 50%; inactive = the rest.

target: Huntingtin (Homo sapiens) (UniProt P42858); experiment: mutant huntingtin-calmodulin interaction inhibitors – biochemical, AlphaScreen, primary screen (AID 1671202); settings: AlphaScreen His-mHTT/GST-CaM binding, luminescence; at 15 µM, active compounds read high;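 as to inhibition: 0% = both proteins with DMSO and 100% = one protein alone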
Sequence (P42858 whole entry, looked up, stated change not applied): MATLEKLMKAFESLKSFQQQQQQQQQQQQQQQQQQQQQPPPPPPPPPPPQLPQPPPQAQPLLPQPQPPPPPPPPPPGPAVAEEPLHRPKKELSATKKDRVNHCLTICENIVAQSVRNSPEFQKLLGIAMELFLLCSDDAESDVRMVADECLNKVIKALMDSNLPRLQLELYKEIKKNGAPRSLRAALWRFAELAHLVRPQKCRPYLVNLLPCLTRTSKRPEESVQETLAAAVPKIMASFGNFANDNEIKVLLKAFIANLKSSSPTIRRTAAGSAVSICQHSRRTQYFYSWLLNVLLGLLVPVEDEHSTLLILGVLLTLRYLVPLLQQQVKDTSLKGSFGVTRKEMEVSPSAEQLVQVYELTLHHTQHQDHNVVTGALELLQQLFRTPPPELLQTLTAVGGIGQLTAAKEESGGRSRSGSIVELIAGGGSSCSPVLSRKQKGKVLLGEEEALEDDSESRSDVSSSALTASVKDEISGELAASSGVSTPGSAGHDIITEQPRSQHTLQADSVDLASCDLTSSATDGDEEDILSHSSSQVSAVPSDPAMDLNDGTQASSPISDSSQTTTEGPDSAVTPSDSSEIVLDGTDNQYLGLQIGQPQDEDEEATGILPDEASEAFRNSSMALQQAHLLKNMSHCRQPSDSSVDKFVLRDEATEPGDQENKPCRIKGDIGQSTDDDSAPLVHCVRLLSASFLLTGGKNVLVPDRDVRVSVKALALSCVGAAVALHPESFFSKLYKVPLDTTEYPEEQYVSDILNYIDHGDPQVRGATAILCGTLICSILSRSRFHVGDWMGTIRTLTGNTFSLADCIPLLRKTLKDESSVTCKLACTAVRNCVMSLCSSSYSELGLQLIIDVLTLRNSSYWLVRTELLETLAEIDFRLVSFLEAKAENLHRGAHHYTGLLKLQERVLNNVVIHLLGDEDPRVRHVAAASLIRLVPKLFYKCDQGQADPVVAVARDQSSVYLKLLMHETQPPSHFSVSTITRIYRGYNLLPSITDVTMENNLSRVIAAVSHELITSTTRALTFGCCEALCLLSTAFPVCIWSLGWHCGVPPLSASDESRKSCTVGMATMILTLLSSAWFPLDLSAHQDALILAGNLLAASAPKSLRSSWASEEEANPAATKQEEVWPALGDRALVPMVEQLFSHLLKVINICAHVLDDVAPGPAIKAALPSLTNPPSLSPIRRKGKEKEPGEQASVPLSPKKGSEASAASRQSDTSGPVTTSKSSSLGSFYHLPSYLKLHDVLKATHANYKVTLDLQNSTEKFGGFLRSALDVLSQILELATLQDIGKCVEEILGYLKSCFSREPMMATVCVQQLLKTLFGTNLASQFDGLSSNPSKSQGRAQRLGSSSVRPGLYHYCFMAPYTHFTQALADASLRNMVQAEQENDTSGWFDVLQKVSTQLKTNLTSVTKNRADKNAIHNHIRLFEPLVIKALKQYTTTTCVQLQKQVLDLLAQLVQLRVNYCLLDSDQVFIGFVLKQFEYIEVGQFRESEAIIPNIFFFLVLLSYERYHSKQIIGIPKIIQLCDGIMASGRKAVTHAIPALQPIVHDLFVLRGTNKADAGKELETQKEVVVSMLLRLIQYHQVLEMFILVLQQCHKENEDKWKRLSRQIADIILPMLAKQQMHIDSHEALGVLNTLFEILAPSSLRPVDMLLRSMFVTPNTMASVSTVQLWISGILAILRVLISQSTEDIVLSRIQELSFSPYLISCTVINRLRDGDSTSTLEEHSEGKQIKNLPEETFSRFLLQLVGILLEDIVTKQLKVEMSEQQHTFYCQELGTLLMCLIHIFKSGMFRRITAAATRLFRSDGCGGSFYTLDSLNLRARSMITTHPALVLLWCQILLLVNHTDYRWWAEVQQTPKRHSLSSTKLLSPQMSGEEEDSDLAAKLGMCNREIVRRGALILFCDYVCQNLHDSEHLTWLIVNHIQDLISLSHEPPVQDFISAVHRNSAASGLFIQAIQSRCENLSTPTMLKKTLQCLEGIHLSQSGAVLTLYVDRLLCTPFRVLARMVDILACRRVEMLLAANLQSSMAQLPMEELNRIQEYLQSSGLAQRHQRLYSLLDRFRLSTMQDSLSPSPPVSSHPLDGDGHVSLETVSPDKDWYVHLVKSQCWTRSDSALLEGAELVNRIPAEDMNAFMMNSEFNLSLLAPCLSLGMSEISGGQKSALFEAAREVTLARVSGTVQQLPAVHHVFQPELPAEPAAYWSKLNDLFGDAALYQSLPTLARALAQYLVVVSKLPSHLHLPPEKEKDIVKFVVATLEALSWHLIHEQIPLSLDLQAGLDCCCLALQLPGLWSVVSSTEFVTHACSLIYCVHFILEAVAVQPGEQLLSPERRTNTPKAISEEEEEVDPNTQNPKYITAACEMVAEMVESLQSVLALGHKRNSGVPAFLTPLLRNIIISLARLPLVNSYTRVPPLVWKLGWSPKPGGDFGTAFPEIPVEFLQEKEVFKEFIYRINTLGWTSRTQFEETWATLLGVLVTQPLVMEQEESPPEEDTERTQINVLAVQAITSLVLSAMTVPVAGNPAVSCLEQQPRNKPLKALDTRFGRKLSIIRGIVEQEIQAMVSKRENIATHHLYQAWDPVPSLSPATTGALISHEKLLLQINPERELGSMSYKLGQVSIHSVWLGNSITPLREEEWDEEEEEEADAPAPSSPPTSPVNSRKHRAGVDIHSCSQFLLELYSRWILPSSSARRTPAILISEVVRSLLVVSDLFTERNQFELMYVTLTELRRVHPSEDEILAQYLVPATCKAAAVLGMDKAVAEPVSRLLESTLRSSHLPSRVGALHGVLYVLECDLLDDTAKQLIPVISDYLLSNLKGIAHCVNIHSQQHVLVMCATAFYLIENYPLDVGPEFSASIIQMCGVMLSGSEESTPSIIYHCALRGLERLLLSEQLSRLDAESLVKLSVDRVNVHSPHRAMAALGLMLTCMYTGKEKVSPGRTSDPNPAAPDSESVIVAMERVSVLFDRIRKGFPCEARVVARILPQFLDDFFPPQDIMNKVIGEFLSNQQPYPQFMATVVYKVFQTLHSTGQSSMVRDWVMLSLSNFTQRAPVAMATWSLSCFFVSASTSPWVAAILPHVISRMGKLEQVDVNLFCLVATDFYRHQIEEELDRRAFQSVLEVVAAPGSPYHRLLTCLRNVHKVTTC

SMILES	inhibition
O=[N+]([O-])c1ccccc1/C=C/CN1CCC(O)CC1	-1.3%
Cc1cc(C)nc(SCC(=O)c2ccc(Cl)cc2)n1	1.3%
Cc1ccc(Cc2c(C)nc(C)nc2N2CCN(C(=O)c3ccccc3)CC2)cc1	11.3%
COc1cccc(CN2COc3ccc4c(c3C2)OC(=Cc2ccc(OC)c(OC)c2OC)C4=O)c1	35.7%
CN(C)c1ccc(C(=O)N2CCCC(c3ccnc(Nc4cccc(F)c4)n3)C2)cc1 (stereo not given)	80.1% (active)
O=C(NCc1ccccn1)C1CN(C(=O)c2ccncc2)CC12CCCCC2 (stereo not given)	-2.9%
CC1(C)c2ccccc2N2CC(=O)NC21/C=C/c1cccc(Br)c1 (stereo not given)	100% (active)
O=S1(=O)c2ccc(Br)cc2OC[C@@H](Cc2ccccc2)N1Cc1cn(Cc2ccco2)nn1	5.1%
Cc1cc(C)c(C(=O)Nc2nc3ccc(S(C)(=O)=O)cc3s2)c(C)c1	-1.4%
CCCCN1CC(C)(C)[C@H](CC(=O)Nc2ccc(Br)cc2)C1=O	-13.5%
Cc1ccc(NC(=O)O[C@H]2CCC23CCCCC3)cc1	-86.9%
CCCCCCN1C[C@@H](O)[C@H](n2cc(COC(=O)c3ccccc3)nn2)C[C@@H]1c1ccc(Cl)cc1	-4.7%
O=C(c1ccco1)N1CCN(C(=O)C2CC(c3ccc(F)cc3)=NO2)CC1 (stereo not given)	-6.79%
CCn1c(C2CCN(C(=O)Nc3ccc(Br)c(C)c3)C2)nc2cccnc21 (stereo not given)	25.2%
Cc1ccc(-c2nc3s/c(=C\c4ccccc4)c(=O)n3n2)cc1	7%
CN(C)C(=O)c1cc2c(s1)CCC(C(=O)NCc1ccccc1Cl)C2 (stereo not given)	3.06%
CCCc1ccc(Oc2cn[nH]c2-c2ccc(OC)cc2O)cc1	51% (active)
CCn1c(SCC(=O)Nc2ccc(Br)cc2)nnc1-c1cc(OC)cc(OC)c1	4.9%
N#Cc1ccc(C2Oc3ccccc3C3CC(c4ccccc4)=NN32)cc1 (stereo not given)	14% and 1.44%
COc1ccc(N2CC(c3nnc(NC(=O)Cc4ccc(C)cc4)o3)CC2=O)cc1 (stereo not given)	2.93%
CCCc1ccc(OCC(=O)c2ccc(O)c(C)c2O)cc1	80.4% (active)
COCOCCn1cc(CN2CCS(=O)(=O)N(Cc3ccc(-c4cccc(N(C)C)c4)cc3)C(CC(C)C)C2=O)nn1 (stereo not given)	65.8% (active)
COc1ccc(CC(=O)Nc2nnc(C3CC(=O)N(c4ccc(Cl)cc4)C3)o2)cc1 (stereo not given)	22.1%
COc1ccc(NC(=O)C2CC(=O)N(C)C(=Nc3ccc(C)c(C)c3)S2)cc1 (stereo not given)	22%

SMILES	inhibition
COc1ccc(NC(=O)Nc2cccc3cccnc23)cc1	11.4%
O=C(N/N=C/C=C\c1ccco1)c1ccco1	inactive
CCS(=O)(=O)NCC1CCC(C(=O)Nc2ccccc2C)CC1 (stereo not given)	-10.6%
CCOc1ccccc1C1CC(c2ccccc2)Nc2nc(N)nn21 (stereo not given)	18.6%
N#CSc1ccc(NC(=O)c2ccc(-n3cnnn3)cc2)cc1	8.8%
COc1ccc(-c2cc3nc4c(c(=O)n3[nH]2)CN(C(=O)c2ccccc2Cl)CC4)cc1	62.5% (active)
COc1ccc(N2CC(C(=O)Nc3ccc(C(C)C)cc3)CC2=O)cc1 (stereo not given)	0.1%
Cc1ccc(Nc2nc(-c3ccc(O)cc3O)cs2)nc1	100% (active)
COc1ccc(/C=C2/C(=O)N(c3ccccc3)N=C2C)c(OC)c1	25%
O=C(CSc1nc2ccsc2c(=O)n1Cc1ccccc1F)NC1CCCC1	-3%
CN(C)C(=O)CSc1nnc(N)s1	-4.07%
Cc1ccc(S(=O)(=O)NCC2CCN(C(=O)Oc3ccccc3)CC2)s1	-6.7%
COc1ccc(C2SCCN2C(=O)c2cc3ccccc3oc2=O)cc1 (stereo not given)	0%
O=C(Nc1cc([N+](=O)[O-])ccc1Cl)c1ncn[nH]1	4%
CCCn1cc2c3c(cccc31)CN(C(=O)Nc1cc(OC)c(OC)c(OC)c1)CC2	2.35%
CCC(=O)Oc1ccc2c(C)c(-c3ccccc3)c(=O)oc2c1	-4.1%
COc1cccc(C=C2Oc3c(ccc4c3CN(Cc3cc(OC)c(OC)c(OC)c3)CO4)C2=O)c1	56.5% (active)
Cc1ccc(Sc2nccnc2N2CCC(C(=O)N3CCN(C)CC3)CC2)cc1	10.6%
O=C(OCc1cn([C@@H]2C[C@H](c3ccc(Cl)cc3)N(Cc3cccs3)C[C@H]2O)nn1)c1ccccc1	2.5%
O=C(NCCC1CCN(C(=O)c2ccc(F)cc2)CC1)c1ccc(F)cc1	-1.87%
CC(C)n1c(C2CCN(S(=O)(=O)Cc3ccc(F)cc3Cl)C2)nc2ccncc21 (stereo not given)	9.49%
Cc1ccc(NC(=O)CSc2cccc3cccnc23)c(C)c1	86% (active)
CCNC(=O)C1Cc2ccc(OC)cc2N2CCN(c3ccccc3OC)CC12 (stereo not given)	47%
C=CCn1c(-c2ccccc2)csc1=Nc1ccc(O)cc1	69% (active)

SMILES	inhibition
O=C(CSC1=Nc2ccccc2C2=NC(Cc3ccccc3)C(=O)N12)NC1CCCCC1 (stereo not given)	39%
CNC(=O)C1CCN(Cc2cc3ccccc3n2Cc2ccc(F)cc2)CC1	85.1% (active)
Cc1ccnc(N2CCCC(C(=O)NCCc3ccc(Cl)cc3)C2)n1 (stereo not given)	7.6%
COc1ccc(C2CC(c3ccccc3F)=NN2C(=O)CN2CCOCC2)cc1 (stereo not given)	50.5% (active)
Cc1ccc(NC(=O)C2CCc3sc(C(=O)N(C)C)cc3C2)cc1Cl (stereo not given)	5.44%
COc1ccc(S(=O)(=O)CCC(=O)Nc2ccccc2C(F)(F)F)cc1	1%
CCc1ccc(CNC(=O)C2CC(=O)N(c3ccc4c(c3)CCN4C(C)=O)C2)cc1 (stereo not given)	-4.01%
CC1C(=O)N(c2ccccc2-c2ccccc2)CCN1C(=O)C1CCCC1 (stereo not given)	3.1%
COc1ccc(-c2coc3c4c(ccc3c2=O)OCN(CC(C)C)C4)cc1	-3.5%
CC(=O)c1c(C(C)=O)c(C)n(Cc2ccco2)c1C	1.2%
O=C(CC(c1ccccc1)c1ccccc1)N1CCN(c2ccccc2F)CC1	-3.5%
COc1ccc(C2C(=C(O)c3ccc(C)cc3)C(=O)C(=O)N2c2ccccn2)cc1 (stereo not given)	2.6%
COc1ccc(C)cc1NC(=O)N1CCC2(CC1)Nc1cc(F)ccc1-n1cccc12	54% (active)
COc1ccc(-c2cc(C(F)(F)F)n3nc(C(=O)N4CCC(C)CC4)cc3n2)cc1OC	4%
O=C1NC(c2cccc([N+](=O)[O-])c2)C(=C(O)c2ccc(Br)cc2)C1=O (stereo not given)	7.7%
Cc1ccc(N2C(=O)C3C4C=CC(CC4)C3C2=O)cc1Cl (stereo not given)	-5%
Cc1ccsc1C1N(c2ccc(Cl)c(Cl)c2)C(=O)C2CCCN21 (stereo not given)	96.1% (active)
Cc1noc(C)c1S(=O)(=O)N1CCC(CC(=O)N2CCN(C(=O)C3CC3)CC2)CC1	5.24%
Cc1cccc2c(C(=O)N3CCOCC3)cc(-c3ccccc3)nc12	26.2%
COc1cc(CN2CCc3nc(N4CCCC4)ncc3C2)cc(OC)c1OC	11.5%
CC(C)(C)CC(=O)N1CCN(c2nc(CN3CCCCCC3)cs2)CC1	-9.3%
COc1ccccc1C1(CCNCc2ccc3c(c2)OCO3)CCOC(C)(C)C1 (stereo not given)	3.46%
N#C/C(=C\c1ccccc1F)c1nc(-c2cccc([N+](=O)[O-])c2)cs1	5.7%
CCOc1cc(/C=C2\C(=O)ON=C2C)cc(Br)c1OCc1ccccc1F	51% (active)

SMILES	inhibition
O=C(NCc1ccco1)Nc1c[nH]c2ccccc12	3%
Cc1ccnc(NC(=O)c2c(O)c3cccc4c3n(c2=O)CCC4)c1	4%
Cc1ccccc1-c1noc(C2CCCN2C(=O)Nc2ccccc2Cl)n1 (stereo not given)	-25.4%
O=C(c1ccc([N+](=O)[O-])cc1)N1CCN(c2cccc(Cl)c2)CC1	13.1%
Cn1nc(COc2ccc(F)cc2)c2c1CCN(C(=O)Nc1ccc(F)cc1F)C2	-2.73%
COc1ccc(NC(=O)N2CC3CC(NS(=O)(=O)c4cccs4)C2C3)c(OC)c1 (stereo not given)	9.02%
O=C(Nc1ccc(N2CCN(Cc3ccc(F)cc3)CC2)nc1)C1CC1	5%
CCOc1ccc(/C=C(\C#N)c2nc3ccc(C)cc3[nH]2)cc1OC	5.8%
O=C(c1cc(-c2ccccc2)n[nH]1)N1CCN(c2ncccn2)CC1	-17.7%
CC(=O)N1CCN(c2nc3c(s2)CC(C(=O)NCCCN2CCC(C)CC2)CC3)CC1 (stereo not given)	4.75%
CN(C)c1ccc(C(=O)N2N=C(c3ccc(Br)cc3)CC2(O)C(F)(F)F)cc1 (stereo not given)	13%
Cc1ccc(CNC(=O)C2(C)CCCN(S(=O)(=O)c3cc(C)c(C)cc3C)C2)cc1 (stereo not given)	52.3% (active)
CN(C)c1ccc(C(=O)NC2CCN(c3ccccc3)C2=O)cc1 (stereo not given)	-3.2%
CCNC(=O)N(C)CC(=O)N1N=C(c2ccccc2F)CC1c1ccc(C)cc1 (stereo not given)	24.6%
O=C(NCCc1ccccc1)c1cc2n(n1)CCCN(Cc1ccc(F)cc1)C2=O	3.53%
CN(C)CCCn1c(-c2ccc(Cl)cc2)csc1=Nc1ccccc1	89% (active)
O=C1C=CC(=NOC(=O)/C=C/c2ccccc2)C=C1	100% (active)
C=CCN1C=C(c2ccc3ccccc3n2)C(C#N)c2ccccc21 (stereo not given)	15%
Clc1ccccc1C1CC(c2ccccc2)n2ncnc2N1 (stereo not given)	3.6%
Cc1ccccc1NS(=O)(=O)c1cc(Br)cc2c1N(C(=O)C1CC1)CC2	2%
CC1(C(=O)NCC2CCCO2)CCC(=O)N1Cc1cccs1 (stereo not given)	3%
COc1nccnc1NS(=O)(=O)c1ccc(NC(=O)c2ccc(C(C)(C)C)cc2)cc1	13.2%
CC(C)n1c(COc2ccccc2)nc2ccccc21	-16%
